Measured values published in PubChem BioAssay (Tox21).
Results filed as inconclusive are left out. Active and inactive are the calls of the source. Unless noted, the call rests on the fitted dose curve; in most records, active means well fitted curve in the direction sought with a large enough effect in the repeat runs; inconclusive means weak or mixed curves; inactive means no such curve, though single readings can be large; an effect the other way counts as inactive or inconclusive.

Columns and labels:
[1] = qHTS assay to identify aromatase inhibitors - cell viability counter screen (AID 743084);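 further: cells stimulated with testosterone during compound exposure; nearly all actives have a fitted effect of over 55% in size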; further: potency means the concentration at half of the fitted maximal effect
[2] = qHTS assay to identify small molecule that activate the aryl hydrocarbon receptor (AhR) signaling pathway - cell viability counter screen (AID 743086);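 further: HepG2 liver cells carrying the AhR DRE luciferase reporter; series mostly up to about 70 µM; nearly all actives have a fitted effect of over 45% in size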
How it was run: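 HepG2-AhR-luc (HG2L7.5c1) cells, 4000/well, treated 24 h at 37 C with compound; viability measured as CellTiter-Fluor fluorescence after 30 min in the same wells as the luciferase read.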

[3] = qHTS assay to identify small molecule antagonists of the peroxisome proliferator-activated receptor gamma (PPARg) signaling pathway - cell viability counter screen (AID 743194); further: nearly all actives have a fitted effect of over 55% in size
How it was run: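 Cytotoxicity counter screen in PPARg-bla HEK293H cells, same wells as reporter assay. Compounds plus 50 nM rosiglitazone (final) for 17 h at 37 C, then viability read by CellTiter-Glo luminescence.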

[4] = qHTS assay for small molecule agonists of the antioxidant response element (ARE) signaling pathway (AID 743202; active means well fitted activation curve with a large enough effect in the signal ratio in the repeat runs, not every such curve was filed as active; the % refers to the signal ratio; further: potency means the concentration at half of the fitted maximal effect)
How it was run: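 ARE-bla HepG2 cells (beta-lactamase reporter under the antioxidant response element), plated 5 hours, then exposed to compounds 16 hours at 37 C. LiveBLAzer B/G FRET substrate added for 2 hours at room temperature; fluorescence intensity read.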

[5] = qHTS assay for small molecule activators of the heat shock response signaling pathway - cell viability counter screen (AID 743209); further: nearly all actives have a fitted effect of over 50% in size
How it was run: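 Quantitative HTS format, Tox21 10K library. HeLa cells carrying an HSE-driven beta-lactamase reporter were treated 5 h at 37 C, then assessed for viability by CellTiter-Glo luminescence.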

[6] = target: Peroxisome proliferator-activated receptor gamma (Homo sapiens) (UniProt P37231); test: qHTS assay to identify small molecule antagonists of the peroxisome proliferator-activated receptor gamma (PPARg) signaling pathway (AID 743191; calls by dose curve; further: nearly all actives have a fitted effect of over 30% in size; further: potency means the concentration at half of the fitted maximal effect)
Chain of Peroxisome proliferator-activated receptor gamma (Homo sapiens) (P37231 whole entry, looked up): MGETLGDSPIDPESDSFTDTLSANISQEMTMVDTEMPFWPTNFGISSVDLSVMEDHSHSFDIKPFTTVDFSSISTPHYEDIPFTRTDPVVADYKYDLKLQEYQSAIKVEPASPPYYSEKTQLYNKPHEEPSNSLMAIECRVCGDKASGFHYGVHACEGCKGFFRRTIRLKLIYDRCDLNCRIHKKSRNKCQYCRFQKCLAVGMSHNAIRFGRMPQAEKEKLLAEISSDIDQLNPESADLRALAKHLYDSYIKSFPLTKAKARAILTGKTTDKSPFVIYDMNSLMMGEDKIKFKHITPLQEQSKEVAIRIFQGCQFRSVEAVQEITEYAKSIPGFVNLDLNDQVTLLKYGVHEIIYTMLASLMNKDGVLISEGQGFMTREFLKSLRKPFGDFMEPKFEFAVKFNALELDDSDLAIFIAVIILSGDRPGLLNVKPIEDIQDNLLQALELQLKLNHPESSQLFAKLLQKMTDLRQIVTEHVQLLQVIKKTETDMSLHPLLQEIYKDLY
How it was run: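 GeneBLAzer PPARg UAS-bla HEK293H cells, 5 h post-plating, exposed to compounds 17 h at 37C. LiveBLAzer B/G FRET substrate added for 1 h at room temperature; beta-lactamase reporter read by fluorescence intensity.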

[7] = qHTS assay for small molecule agonists of the antioxidant response element (ARE) signaling pathway - cell viability counter screen (AID 743203; calls by dose curve; further: nearly all actives have a fitted effect of over 55% in size)
How it was run: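 Cells (ARE-bla HepG2, 2,000/well) receive DMSO-dissolved compounds after a 5 hrs rest. Plates incubate 16 hrs at 37C/5% CO2. CellTiter-Glo luminescence is then recorded after 30 min at room temperature.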

[8] = qHTS assay for small molecule activators of the heat shock response signaling pathway (AID 743210; active means well fitted activation curve with a large enough effect in the signal ratio in the repeat runs, with a control signal flat, not every such curve was filed as active; the % refers to the signal ratio; further: series mostly up to about 63 µM)
How it was run: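 HSE-bla HeLa cells (beta-lactamase reporter under heat shock response elements), plated overnight, then exposed to compounds 5 h at 37 C; LiveBLAzer B/G FRET substrate added, 2.5 h at room temperature, fluorescence intensity read.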

[9] = target: Peroxisome proliferator-activated receptor gamma (Homo sapiens) (UniProt P37231); test: qHTS assay to identify small molecule agonists of the peroxisome proliferator-activated receptor gamma (PPARg) signaling pathway (AID 743094; active means well fitted activation curve with a large enough effect in the signal ratio in the repeat runs, not every such curve was filed as active; the % refers to the signal ratio; further: potency means the concentration at half of the fitted maximal effect)
How it was run: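 Stably transfected HEK293H cells (GeneBLAzer PPARg UAS-bla) were incubated with test substances for 17 h at 37C after a 5 h pre-incubation; beta-lactamase activity was then detected by FRET substrate fluorescence.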

[10] = target: Aryl hydrocarbon receptor (Homo sapiens) (UniProt P35869); test: qHTS assay to identify small molecule that activate the aryl hydrocarbon receptor (AhR) signaling pathway (AID 743085); further: nearly all actives have a fitted effect of over 15% in size; further: potency means the concentration at half of the fitted maximal effect;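 on activation: HG2L7.5c1 human HepG2 liver cells with stably integrated DRE-driven firefly reporter; series mostly up to about 70 µM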
Chain of Aryl hydrocarbon receptor (Homo sapiens) (P35869 whole entry, looked up): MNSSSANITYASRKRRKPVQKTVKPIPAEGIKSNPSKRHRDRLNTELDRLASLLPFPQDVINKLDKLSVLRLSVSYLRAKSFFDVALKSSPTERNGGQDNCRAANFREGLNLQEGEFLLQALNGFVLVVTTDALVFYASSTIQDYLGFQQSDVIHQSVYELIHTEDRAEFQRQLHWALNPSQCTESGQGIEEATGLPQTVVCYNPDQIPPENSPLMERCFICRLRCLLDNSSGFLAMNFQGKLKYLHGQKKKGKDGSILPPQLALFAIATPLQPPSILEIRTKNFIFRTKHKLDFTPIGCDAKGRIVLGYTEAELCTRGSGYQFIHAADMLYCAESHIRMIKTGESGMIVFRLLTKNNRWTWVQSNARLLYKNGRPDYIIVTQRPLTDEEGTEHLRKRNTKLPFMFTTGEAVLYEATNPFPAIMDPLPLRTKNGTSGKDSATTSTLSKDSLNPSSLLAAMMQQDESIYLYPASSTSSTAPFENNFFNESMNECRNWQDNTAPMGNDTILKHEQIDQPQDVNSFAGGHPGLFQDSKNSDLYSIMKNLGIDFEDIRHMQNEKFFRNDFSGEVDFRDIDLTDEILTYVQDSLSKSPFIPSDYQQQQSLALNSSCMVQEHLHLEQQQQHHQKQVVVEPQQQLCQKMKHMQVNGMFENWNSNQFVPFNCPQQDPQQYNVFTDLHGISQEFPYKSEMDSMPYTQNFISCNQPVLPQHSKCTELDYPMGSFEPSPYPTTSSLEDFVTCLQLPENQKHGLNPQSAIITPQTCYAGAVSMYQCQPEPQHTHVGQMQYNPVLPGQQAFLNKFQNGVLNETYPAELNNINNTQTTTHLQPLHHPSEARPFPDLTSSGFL
How it was run: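 HepG2 cells (HG2L7.5c1) stably carrying a firefly luciferase reporter driven by 20 dioxin responsive elements were exposed to compound for 24 h at 37C after a 5 h settling period; luminescence rise (ONE-Glo) indicated activation.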

Measured: Potency

O=c1c2ccccc2oc2ccccc12
inactive: [1] | [2] | [3] | [4] | [5]

O=C(O)c1cccnc1Nc1cccc(C(F)(F)F)c1
inactive: [1] | [2] | [7] | [8]
active: [6] 11.9 µM

CCCCCCCCNC
not listed: [6] | [10]
inactive: all other assays above

CCOc1cc(OCC)c(C(C)=O)cc1OCC
inactive: [2] | [9] | [6] | [7] | [5]
active: [1] 26.8 µM

Cc1ccc(NC=O)c(C)c1
not listed: [6] | [10]
inactive: all other assays above

CCCCCCCCCC(C)C=O (stereo not given)
active: [9] 19.5 µM
inactive: [1] | [2] | [3] | [5]

CC(C)=CCC/C(C)=C/C=N/O
not listed: [6] | [10]
inactive: all other assays above

CC(C)(C(=O)O)c1ccc(C(O)CCCN2CCC(C(O)(c3ccccc3)c3ccccc3)CC2)cc1 (stereo not given)
not listed: [3] | [4] | [10]
inactive: all other assays above

COC(=O)c1cc(Cl)ccc1[N+](=O)[O-]
not listed: [9] | [10]
inactive: all other assays above

O=C1C=CCCC1
not listed: [9] | [10]
inactive: all other assays above

O=C(O)CNc1ccccc1
not listed: [9] | [10]
inactive: all other assays above

CNc1ccccc1
not listed: [7] | [9] | [10]
inactive: all other assays above

Oc1ccc(Oc2ccccc2)cc1
active: [4] 18.3 µM
not listed: [6] | [7] | [10]
inactive: all other assays above

C=CC(C)(O)CC/C=C(/C)CCC=C(C)C (stereo not given)
inactive: [1] | [2] | [9] | [3] | [5] | [8]

CCCCCCCCC(=O)OCC(C)OC(=O)CCCCCCCC (stereo not given)
inactive: [1] | [2] | [9] | [3] | [4] | [5]

C(/C=C/C=C/Nc1ccccc1)=Nc1ccccc1
inactive: [1] | [2] | [3] | [7] | [5] | [8]

C=CCCC
not listed: [6] | [9] | [10]
inactive: all other assays above

Cc1cc(N)n(-c2ccccc2)n1
not listed: [9] | [10]
inactive: all other assays above

CC(Cc1ccccc1)(NC(=O)CN)c1ccccc1 (stereo not given)
inactive: [1] | [2] | [6] | [3] | [5] | [8]

CCOC(OCC)OCC
not listed: [7] | [9] | [10]
inactive: all other assays above

COC(=O)/C=C/C(C)=C\C=C\C(C)=C\C=C\C=C(C)\C=C\C=C(C)\C=C\C(=O)O
not listed: [4] | [6] | [10]
inactive: all other assays above

Cc1nc(C)c(C)nc1C
not listed: [3] | [4] | [10]
inactive: all other assays above

Clc1cc(Cl)c2c(c1)N=C1CCCCCN1C2
not listed: [6] | [10]
inactive: all other assays above

S=c1[nH][nH]c(=S)s1
inactive: [1] | [2] | [3] | [7] | [5] | [8]

CCCCCCC/C=C/C=O
inactive: [1] | [2] | [7] | [5] | [8]

Cc1ccc(Cl)c(OCC(O)CNC(C)(C)C)c1 (stereo not given)
inactive: [6] | [3] | [4] | [7] | [5] | [8]

CC(C)(O)C(=O)O
inactive: [2] | [3] | [4] | [7] | [5] | [8]

O=C(c1ccco1)N1CCNCC1
inactive: [3] | [4] | [7] | [5]

[O-][n+]1ccc(Cl)cc1
inactive: [2] | [3] | [4] | [7] | [5] | [8]

CCN(CC)CC(=O)OCC(=O)[C@@]1(O)CC[C@H]2[C@@H]3CCC4=CC(=O)CC[C@]4(C)[C@H]3[C@@H](O)C[C@@]21C
inactive: [3] | [4] | [7] | [5] | [8]

CC(C)(C)NCC(O)COc1ccc(NC(=O)NC2CCCCC2)cc1 (stereo not given)
not listed: [2] | [10]
inactive: all other assays above

C/C(=C\C(C)CC(C)CC(C)C)C1CC(=O)OC1=O (stereo not given)
not listed: [1] | [4] | [7]
inactive: all other assays above

CC[C@H](NC(C)C)[C@H](O)c1ccc(O)c2[nH]c(=O)ccc12
not listed: [1] | [9]
inactive: all other assays above

Nc1ccccc1Nc1ccccc1
active: [6] 43.8 µM
inactive: [2] | [3] | [5]

Cc1ccc(NC(=O)c2ccc(CN3CCN(C)CC3)cc2)cc1Nc1nccc(-c2cccnc2)n1
active: [10] 21.1 µM
inactive: [9] | [3] | [7] | [5] | [8]

CC(=O)Nc1ccccc1O
active: [4] 27.3 µM
inactive: [1] | [2] | [5] | [8]

O=Cc1ccc(Cl)c([N+](=O)[O-])c1
inactive: [2] | [6] | [3] | [7]

CC(CC(C#N)(c1ccccc1)C(C)C)N(C)C (stereo not given)
inactive: [6] | [3] | [4] | [7] | [5] | [8]

C[C@H]1C[C@H]2[C@@H]3CCC4=CC(=O)C=C[C@]4(C)[C@@]3(F)[C@@H](O)C[C@]2(C)[C@@]1(O)C(=O)COP(=O)(O)O
not listed: [2] | [6] | [10]
inactive: all other assays above

CCC(C)C1N=C(C)C(C)S1 (stereo not given)
inactive: [2] | [3] | [4] | [7] | [5] | [8]

CCc1cnc(C(=O)O)c(C(=O)O)c1
not listed: [1]
inactive: all other assays above

CCc1c(C)[nH]c2c1C(=O)C(CN1CCOCC1)CC2 (stereo not given)
inactive: [2] | [3] | [4] | [7] | [5]

Cc1c(-c2cccnc2)c2ccccc2n1CCCCC(=O)O
inactive: [1] | [2] | [3] | [5] | [8]

CC/C=C\CCO
inactive: [2] | [3] | [4] | [5] | [8]

O=C(Cl)c1cc(Cl)cc(Cl)c1
inactive: [10] | [9] | [3] | [7] | [5] | [8]

CCC(C(=O)O)c1ccc(N2Cc3ccccc3C2=O)cc1 (stereo not given)
inactive: [6] | [3] | [7] | [5] | [8]

Cc1cc(SC2=C(O)C[C@@](CCc3ccc(N)cc3)(C(C)C)OC2=O)c(C(C)(C)C)cc1CO
inactive: [10] | [2] | [3] | [7] | [5] | [8]

Nc1ccc(C(=O)Oc2ccccc2)c(O)c1
not listed: [1] | [10]
inactive: all other assays above

C[C@H](N)C(=O)N[C@@H](C)C(=O)NC1[C@H]2CN(c3nc4c(cc3F)c(=O)c(C(=O)O)cn4-c3ccc(F)cc3F)C[C@@H]12 (stereo not given in full)
inactive: [3] | [7] | [5] | [8]

O=C(Nc1ccccc1)c1cc([N+](=O)[O-])ccc1Cl
active: [4] 7.7 µM
inactive: [9] | [3] | [7] | [5]

O=C(OCCN1CCOCC1)c1cccnc1Nc1cccc(C(F)(F)F)c1
active: [4] 26.6 µM
inactive: [6] | [3] | [7] | [5] | [8]

Cc1ccc2ccccc2c1[N+](=O)[O-]
not listed: [1]
inactive: all other assays above

COc1ccnc2c1CCCCC2S(=O)c1nc2ccccc2[nH]1 (stereo not given)
inactive: [3] | [7] | [5]
active: [4] 3.35 µM

CC1(COc2ccc(CC3SC(=O)NC3=O)cc2)CCCCC1 (stereo not given)
inactive: [1] | [2] | [3] | [5] | [8]

CCC(=O)O[C@]1(C(=O)COC)[C@@H](C)C[C@H]2[C@@H]3CCC4=CC(=O)C=C[C@]4(C)C3(F)[C@@H](O)C[C@@]21C (stereo not given in full)
inactive: [6] | [3] | [4] | [7] | [8]

O=C(C1CCCCC1)N1CC(=O)N2CCCc3ccccc3C2C1 (stereo not given)
inactive: [3] | [7] | [8]

O=C(O)c1ccc2c(c1)nc(C(=O)NC1CCN(C3CC3)CC1)n2Cc1cc(-c2ccc(Cl)s2)on1
active: [6] 3.13 µM
not listed: [1] | [9] | [10]
inactive: all other assays above

CC/C=C/CCO
inactive: [2] | [3] | [7] | [5] | [8]

CC(C)(C)c1cc(C=O)cc(C(C)(C)C)c1O
inactive: [6] | [3] | [4] | [7] | [5] | [8]

O=C1c2ccccc2C(=O)c2c1ccc(O)c2O
active: [10] 29.8 µM
inactive: [2] | [9] | [3] | [5]
